From the supplement of paper PMC10849652
Of roughly 7,900 targets only a part is listed; those with a hit were picked by preference. About 0.6% of all pairs of compound and target were hits.

Assays:
Assay in all cases: log2 fold change, soluble protein after heating vs DMSO (PISA); higher = thermal stabilisation; K562 cells, 10 uM, 30 min; active = over 0.2 and 3.5 SD of the protein, either way, in both replicates (recomputed)
saracatinib = compound: CN1CCN(CCOc2cc(OC3CCOCC3)c3c(Nc4c(Cl)ccc5c4OCO5)ncnc3c2)CC1 [saracatinib]
Summary of the method: (§1)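 Quantification of soluble protein used TMTpro 16plex LC-MS/MS, with channel sums equalised. Samples were the supernatant after 21,000xg for 90 min of pooled aliquots from K562 cells (2×10^6 cells/mL) treated with 10 μM compound for 30 min, heated for 3 min over 48°C-58°C, and extracted in PBS with 0.5% NP-40 at 4°C. Values, from duplicates, describe thermal stability against control samples on a log2 fold-change scale.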

sotrastaurin = compound: CN1CCN(c2nc(C3=C(c4c[nH]c5ccccc45)C(=O)NC3=O)c3ccccc3n2)CC1 [sotrastaurin]
Summary of the method: as §1

alvocidib = compound: CN1CC[C@H](c2c(O)cc(O)c3c(=O)cc(-c4ccccc4Cl)oc23)[C@H](O)C1 [alvocidib]
Summary of the method: as §1

Tubastatin A = compound: CN1CCc2c(c3ccccc3n2Cc2ccc(C(=O)NO)cc2)C1 [Tubastatin A]
Summary of the method: as §1

[1] = compound: CNC(=O)C1=CC=CC=C1NC2=NC(=NC=C2Cl)NC3=C(C=C(C=C3)N4CCOCC4)OC
Summary of the method: as §1

defactinib = compound: CNC(=O)c1ccc(Nc2ncc(C(F)(F)F)c(NCc3nccnc3N(C)S(C)(=O)=O)n2)cc1 [defactinib]
Summary of the method: as §1

rucaparib = compound: CNCc1ccc(-c2[nH]c3cc(F)cc4c3c2CCNC4=O)cc1 [rucaparib]
Summary of the method: as §1

[2] = compound: CNc1nc(-c2ccc3c(N)n[nH]c3c2)cc(N2C[C@@H](C(=O)NC3CCCCC3)CC[C@H]2C)n1
Summary of the method: as §1

encorafenib = compound: COC(=O)N[C@@H](C)CNc1nccc(-c2cn(C(C)C)nc2-c2cc(Cl)cc(NS(C)(=O)=O)c2F)n1 [encorafenib]
Summary of the method: as §1

[3] = compound: COC(=O)[C@H](CCSC)NC(=O)C1=C(C=C(C=C1)NC[C@H](CS)N)C2=CC=CC=C2
Summary of the method: as §1

[4] = compound: COC1=CC=C(C=C1)CN2C=CC3=C2C=C(C=C3)C(=O)NO
Summary of the method: as §1

filanesib = compound: CON(C)C(=O)N1N=C(c2cc(F)ccc2F)S[C@@]1(CCCN)c1ccccc1 [filanesib]
Summary of the method: as §1

zotarolimus = compound: CO[C@H]1C[C@@H]2CC[C@@H](C)[C@@](O)(O2)C(=O)C(=O)N2CCCC[C@H]2C(=O)O[C@H]([C@H](C)C[C@@H]2CC[C@H](n3cnnn3)[C@H](OC)C2)CC(=O)[C@H](C)/C=C(\C)[C@@H](O)[C@@H](OC)C(=O)[C@H](C)C[C@H](C)/C=C/C=C/C=C/1C [zotarolimus]
Summary of the method: as §1

idasanutlin = compound: COc1cc(C(=O)O)ccc1NC(=O)[C@@H]1N[C@@H](CC(C)(C)C)[C@](C#N)(c2ccc(Cl)cc2F)[C@H]1c1cccc(Cl)c1F [idasanutlin]
Summary of the method: as §1

alisertib = compound: COc1cc(Nc2ncc3c(n2)-c2ccc(Cl)cc2C(c2c(F)cccc2OC)=NC3)ccc1C(=O)O [alisertib]
Summary of the method: as §1

[5] = compound: COc1cc2nc(-c3cc(F)ccc3O)nc(N[C@@H]3CNC[C@H]3C(C)(C)O)c2cc1OC
Summary of the method: as §1

gefitinib = compound: COc1cc2ncnc(Nc3ccc(F)c(Cl)c3)c2cc1OCCCN1CCOCC1 [gefitinib]
Summary of the method: as §1

[6] = compound: COc1cccc2cc(-c3nc([C@H]4CC[C@H](C(=O)O)CC4)n4ncnc(N)c34)[nH]c12
Summary of the method: as §1

lapatinib = compound: CS(=O)(=O)CCNCc1ccc(-c2ccc3ncnc(Nc4ccc(OCc5cccc(F)c5)c(Cl)c4)c3c2)o1 [lapatinib]
Summary of the method: as §1

pictilisib = compound: CS(=O)(=O)N1CCN(Cc2cc3nc(-c4cccc5[nH]ncc45)nc(N4CCOCC4)c3s2)CC1 [pictilisib]
Summary of the method: as §1

Measured: log2 fold change

MT-ATP6 (UniProt P00846)
inactive: saracatinib 0.253 | sotrastaurin -0.059 | alvocidib -0.058 | Tubastatin A 0.122 | [1] -0.018 | defactinib -0.095 | rucaparib 0.06 | [2] -0.176 | encorafenib 0.016 | [3] 0.05 | [4] -0.018 | filanesib -0.036 | zotarolimus -0.022 | idasanutlin -0.084 | alisertib -0.05 | [5] 0.133 | gefitinib 0.05 | [6] 0.055 | lapatinib -0.105 | pictilisib 0.208

NRDC isoform 2 (UniProt O43847)
Sequence of UniProt O43847 (O43847 whole entry, looked up): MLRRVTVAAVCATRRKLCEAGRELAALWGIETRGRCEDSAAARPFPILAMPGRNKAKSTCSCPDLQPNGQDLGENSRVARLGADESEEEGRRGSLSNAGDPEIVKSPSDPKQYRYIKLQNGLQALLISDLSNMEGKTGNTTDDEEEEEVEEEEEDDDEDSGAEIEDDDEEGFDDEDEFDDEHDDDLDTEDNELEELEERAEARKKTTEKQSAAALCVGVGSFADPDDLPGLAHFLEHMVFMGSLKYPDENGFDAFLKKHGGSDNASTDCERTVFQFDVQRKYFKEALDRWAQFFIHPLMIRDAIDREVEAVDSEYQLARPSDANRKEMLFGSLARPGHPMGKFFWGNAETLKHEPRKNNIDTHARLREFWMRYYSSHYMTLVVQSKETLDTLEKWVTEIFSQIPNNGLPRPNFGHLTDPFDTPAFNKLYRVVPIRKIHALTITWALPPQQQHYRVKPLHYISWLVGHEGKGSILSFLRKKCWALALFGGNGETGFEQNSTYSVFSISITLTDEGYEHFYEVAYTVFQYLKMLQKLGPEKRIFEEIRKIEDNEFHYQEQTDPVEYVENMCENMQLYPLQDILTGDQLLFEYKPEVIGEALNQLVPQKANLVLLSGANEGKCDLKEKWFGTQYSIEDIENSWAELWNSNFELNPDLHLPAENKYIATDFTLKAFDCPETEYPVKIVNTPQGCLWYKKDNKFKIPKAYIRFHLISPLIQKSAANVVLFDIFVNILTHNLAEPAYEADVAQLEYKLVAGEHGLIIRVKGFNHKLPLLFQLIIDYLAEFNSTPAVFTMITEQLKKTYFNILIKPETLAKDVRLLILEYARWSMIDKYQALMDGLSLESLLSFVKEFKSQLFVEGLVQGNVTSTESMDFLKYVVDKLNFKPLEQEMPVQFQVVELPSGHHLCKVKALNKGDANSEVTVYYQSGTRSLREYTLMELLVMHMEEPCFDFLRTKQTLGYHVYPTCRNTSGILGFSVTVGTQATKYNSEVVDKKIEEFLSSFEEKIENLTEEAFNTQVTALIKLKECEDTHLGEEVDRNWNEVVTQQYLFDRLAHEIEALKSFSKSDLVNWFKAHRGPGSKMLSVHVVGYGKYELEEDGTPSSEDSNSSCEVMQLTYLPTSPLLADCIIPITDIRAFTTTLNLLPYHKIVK
inactive: saracatinib -0.024 | sotrastaurin -0.028 | alvocidib -0.078 | Tubastatin A -0.009 | [1] -0.033 | defactinib -0.077 | rucaparib 0.092 | [2] 0.01 | encorafenib 0.024 | [3] -0.076 | [4] 0 | filanesib -0.038 | zotarolimus 0.005 | idasanutlin -0.026 | alisertib 0.013 | [5] 0.076 | gefitinib -0.022 | [6] -0.001 | lapatinib -0.019 | pictilisib -0.029

MYH10 isoform 3 (UniProt P35580)
Sequence of UniProt P35580 (P35580 whole entry, looked up): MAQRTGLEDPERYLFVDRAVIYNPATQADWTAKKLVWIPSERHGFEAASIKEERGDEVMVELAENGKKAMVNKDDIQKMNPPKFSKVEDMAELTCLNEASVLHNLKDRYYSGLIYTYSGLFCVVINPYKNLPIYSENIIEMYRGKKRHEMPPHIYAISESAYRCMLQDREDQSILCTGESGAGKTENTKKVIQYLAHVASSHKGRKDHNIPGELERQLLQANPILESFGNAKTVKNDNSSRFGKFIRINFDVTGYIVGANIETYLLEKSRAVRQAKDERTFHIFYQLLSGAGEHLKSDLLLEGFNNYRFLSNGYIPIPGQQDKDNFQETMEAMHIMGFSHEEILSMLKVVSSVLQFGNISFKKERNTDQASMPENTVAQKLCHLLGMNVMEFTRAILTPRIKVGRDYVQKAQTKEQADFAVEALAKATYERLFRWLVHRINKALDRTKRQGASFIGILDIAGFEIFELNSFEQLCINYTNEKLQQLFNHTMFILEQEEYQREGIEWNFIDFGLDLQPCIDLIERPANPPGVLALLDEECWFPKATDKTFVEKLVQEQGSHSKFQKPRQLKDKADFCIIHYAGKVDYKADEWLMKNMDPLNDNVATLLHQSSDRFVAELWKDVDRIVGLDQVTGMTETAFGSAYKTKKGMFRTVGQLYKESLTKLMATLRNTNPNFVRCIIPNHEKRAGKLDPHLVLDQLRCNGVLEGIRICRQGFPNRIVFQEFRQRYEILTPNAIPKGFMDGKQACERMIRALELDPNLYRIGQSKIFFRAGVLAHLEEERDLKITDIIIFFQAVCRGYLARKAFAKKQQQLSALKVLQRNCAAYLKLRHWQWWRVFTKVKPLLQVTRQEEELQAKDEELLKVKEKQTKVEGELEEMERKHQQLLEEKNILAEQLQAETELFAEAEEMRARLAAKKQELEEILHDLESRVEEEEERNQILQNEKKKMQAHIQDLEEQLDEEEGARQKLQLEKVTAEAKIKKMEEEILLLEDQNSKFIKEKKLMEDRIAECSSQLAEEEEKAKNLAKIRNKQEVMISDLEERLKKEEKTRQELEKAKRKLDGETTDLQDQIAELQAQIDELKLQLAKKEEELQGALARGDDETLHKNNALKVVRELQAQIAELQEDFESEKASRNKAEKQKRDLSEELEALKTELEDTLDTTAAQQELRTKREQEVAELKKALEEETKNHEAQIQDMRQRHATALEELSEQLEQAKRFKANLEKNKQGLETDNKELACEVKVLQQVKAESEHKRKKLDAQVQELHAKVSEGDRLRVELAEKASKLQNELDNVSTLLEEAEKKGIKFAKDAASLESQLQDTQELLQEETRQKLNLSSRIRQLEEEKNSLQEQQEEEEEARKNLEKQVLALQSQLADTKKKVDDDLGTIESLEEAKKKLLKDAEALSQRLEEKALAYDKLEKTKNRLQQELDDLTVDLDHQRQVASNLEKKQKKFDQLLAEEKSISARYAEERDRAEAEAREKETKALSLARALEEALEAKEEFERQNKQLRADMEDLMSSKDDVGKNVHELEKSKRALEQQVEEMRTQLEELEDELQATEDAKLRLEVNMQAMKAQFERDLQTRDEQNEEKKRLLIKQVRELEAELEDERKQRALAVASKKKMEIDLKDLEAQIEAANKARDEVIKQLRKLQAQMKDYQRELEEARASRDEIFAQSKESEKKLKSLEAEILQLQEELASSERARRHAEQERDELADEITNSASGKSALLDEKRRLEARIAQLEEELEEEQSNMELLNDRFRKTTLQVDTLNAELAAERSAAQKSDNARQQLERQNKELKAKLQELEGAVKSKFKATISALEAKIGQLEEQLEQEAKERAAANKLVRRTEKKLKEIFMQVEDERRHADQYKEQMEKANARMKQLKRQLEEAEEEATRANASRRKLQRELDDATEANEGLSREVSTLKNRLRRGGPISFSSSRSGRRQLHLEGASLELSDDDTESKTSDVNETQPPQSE
inactive: saracatinib 0.019 | sotrastaurin -0.058 | alvocidib -0.034 | Tubastatin A 0.002 | [1] 0.024 | defactinib -0.039 | rucaparib -0.056 | [2] -0.005 | encorafenib 0.017 | [3] -0.023 | [4] 0.092 | filanesib -0.116 | zotarolimus 0.011 | idasanutlin -0.065 | alisertib -0.025 | [5] 0.036 | gefitinib -0.005 | [6] -0.007 | lapatinib -0.006 | pictilisib -0.033

NPEPPS (UniProt P55786)
active: [3] 0.231 | [4] 0.22 | zotarolimus 0.338
inactive: saracatinib -0.013 | sotrastaurin 0.108 | alvocidib -0.077 | Tubastatin A 0.012 | [1] -0.082 | defactinib -0.004 | rucaparib 0.013 | [2] 0.075 | encorafenib -0.032 | filanesib -0.056 | idasanutlin -0.072 | alisertib -0.017 | [5] 0.037 | gefitinib -0.026 | [6] 0.066 | lapatinib -0.002 | pictilisib -0.001

MITD1 (UniProt Q8WV92)
inactive: saracatinib -0.031 | sotrastaurin -0.002 | alvocidib -0.005 | Tubastatin A 0.161 | [1] -0.146 | defactinib 0.133 | rucaparib 0.097 | [2] -0.112 | encorafenib -0.018 | [3] -0.043 | [4] 0.059 | filanesib 0.004 | zotarolimus -0.068 | idasanutlin -0.058 | alisertib 0.018 | [5] -0.013 | gefitinib -0.018 | [6] 0.063 | lapatinib 0.004 | pictilisib -0.121

NCKAP1 isoform 2 (UniProt Q9Y2A7)
inactive: saracatinib 0.02 | sotrastaurin -0.031 | alvocidib -0.06 | Tubastatin A 0.027 | [1] 0.006 | defactinib -0.071 | rucaparib -0.022 | [2] 0.019 | encorafenib 0 | [3] -0.007 | [4] 0.019 | filanesib -0.042 | zotarolimus 0.025 | idasanutlin -0.035 | alisertib 0.067 | [5] 0.008 | gefitinib -0.009 | [6] -0.038 | lapatinib 0.016 | pictilisib -0.049

NR2C2AP isoform 2 (UniProt Q86WQ0)
Sequence of UniProt Q86WQ0 (Q86WQ0 whole entry, looked up): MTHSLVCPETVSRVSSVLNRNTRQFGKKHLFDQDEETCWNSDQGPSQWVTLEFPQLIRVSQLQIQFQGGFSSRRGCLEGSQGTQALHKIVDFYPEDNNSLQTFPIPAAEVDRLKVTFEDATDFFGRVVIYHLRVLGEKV
inactive: saracatinib 0.086 | sotrastaurin 0.018 | alvocidib -0.089 | Tubastatin A 0.099 | [1] 0.027 | defactinib -0.106 | rucaparib -0.031 | [2] 0.073 | encorafenib -0.048 | [3] -0.115 | [4] 0.101 | filanesib 0.01 | zotarolimus -0.014 | idasanutlin -0.062 | alisertib -0.066 | [5] -0.034 | gefitinib -0.01 | [6] 0.093 | lapatinib -0.011 | pictilisib 0.08

NUP85 (UniProt Q9BW27)
Sequence of UniProt Q9BW27 (Q9BW27 whole entry, looked up): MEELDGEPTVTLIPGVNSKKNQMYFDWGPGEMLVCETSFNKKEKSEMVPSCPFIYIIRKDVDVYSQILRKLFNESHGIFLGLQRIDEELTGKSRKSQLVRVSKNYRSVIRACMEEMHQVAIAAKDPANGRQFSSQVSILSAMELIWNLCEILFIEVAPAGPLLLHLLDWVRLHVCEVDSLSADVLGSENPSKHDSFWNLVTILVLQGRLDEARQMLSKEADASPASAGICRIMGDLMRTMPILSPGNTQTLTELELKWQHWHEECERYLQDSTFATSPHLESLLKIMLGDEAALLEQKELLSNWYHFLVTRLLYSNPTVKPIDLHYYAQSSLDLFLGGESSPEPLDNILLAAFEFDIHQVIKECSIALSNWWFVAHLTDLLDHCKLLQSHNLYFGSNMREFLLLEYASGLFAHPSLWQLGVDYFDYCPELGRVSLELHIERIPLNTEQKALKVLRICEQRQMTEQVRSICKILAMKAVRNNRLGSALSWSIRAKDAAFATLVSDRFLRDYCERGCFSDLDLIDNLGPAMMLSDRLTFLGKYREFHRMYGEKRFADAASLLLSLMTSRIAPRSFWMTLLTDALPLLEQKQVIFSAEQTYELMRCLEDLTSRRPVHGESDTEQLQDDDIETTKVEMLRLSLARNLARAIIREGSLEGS
inactive: saracatinib 0.027 | sotrastaurin -0.026 | alvocidib -0.023 | Tubastatin A -0.001 | [1] -0.021 | defactinib -0.097 | rucaparib -0.047 | [2] -0.034 | encorafenib 0.025 | [3] 0.003 | [4] 0.01 | filanesib -0.009 | zotarolimus -0.022 | idasanutlin 0.016 | alisertib -0.061 | [5] -0.038 | gefitinib 0.025 | [6] 0.043 | lapatinib -0.042 | pictilisib 0.049

PAFAH1B2 (UniProt P68402)
Sequence of UniProt P68402 (P68402 whole entry, looked up): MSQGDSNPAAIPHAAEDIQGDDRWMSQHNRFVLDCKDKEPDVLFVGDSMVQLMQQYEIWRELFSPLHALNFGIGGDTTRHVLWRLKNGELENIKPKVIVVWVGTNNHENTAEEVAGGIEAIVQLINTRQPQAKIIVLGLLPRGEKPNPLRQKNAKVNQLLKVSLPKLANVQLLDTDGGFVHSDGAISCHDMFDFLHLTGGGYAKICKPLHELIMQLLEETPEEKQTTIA
inactive: saracatinib -0.016 | sotrastaurin 0.097 | alvocidib 0.031 | Tubastatin A -0.058 | [1] -0.029 | defactinib 0.022 | rucaparib 0.037 | [2] 0.078 | encorafenib -0.006 | [3] -0.026 | [4] 0.044 | filanesib -0.074 | zotarolimus 0.007 | idasanutlin 0.082 | alisertib 0.02 | [5] -0.071 | gefitinib 0.086 | [6] 0.033 | lapatinib 0.029 | pictilisib -0.28

NDUFB7 (UniProt P17568)
inactive: saracatinib 0.046 | sotrastaurin -0.014 | alvocidib -0.016 | Tubastatin A 0.016 | [1] 0.021 | defactinib -0.015 | rucaparib -0.021 | [2] -0.011 | encorafenib -0.032 | [3] 0.029 | [4] -0.011 | filanesib -0.023 | zotarolimus -0.03 | idasanutlin -0.025 | alisertib -0.051 | [5] -0.077 | gefitinib 0 | [6] 0.002 | lapatinib -0.013 | pictilisib -0.066

NOSIP (UniProt Q9Y314)
inactive: saracatinib -0.045 | sotrastaurin -0.28 | alvocidib -0.098 | Tubastatin A 0.199 | [1] 0.05 | defactinib -0.199 | rucaparib 0.003 | [2] -0.106 | encorafenib 0.181 | [3] -0.182 | [4] -0.069 | filanesib 0.143 | zotarolimus -0.018 | idasanutlin 0.029 | alisertib 0.166 | [5] 0.174 | gefitinib 0.156 | [6] -0.053 | lapatinib -0.046 | pictilisib -0.067

MORC3 (UniProt Q14149)
Sequence of UniProt Q14149 (Q14149 whole entry, looked up): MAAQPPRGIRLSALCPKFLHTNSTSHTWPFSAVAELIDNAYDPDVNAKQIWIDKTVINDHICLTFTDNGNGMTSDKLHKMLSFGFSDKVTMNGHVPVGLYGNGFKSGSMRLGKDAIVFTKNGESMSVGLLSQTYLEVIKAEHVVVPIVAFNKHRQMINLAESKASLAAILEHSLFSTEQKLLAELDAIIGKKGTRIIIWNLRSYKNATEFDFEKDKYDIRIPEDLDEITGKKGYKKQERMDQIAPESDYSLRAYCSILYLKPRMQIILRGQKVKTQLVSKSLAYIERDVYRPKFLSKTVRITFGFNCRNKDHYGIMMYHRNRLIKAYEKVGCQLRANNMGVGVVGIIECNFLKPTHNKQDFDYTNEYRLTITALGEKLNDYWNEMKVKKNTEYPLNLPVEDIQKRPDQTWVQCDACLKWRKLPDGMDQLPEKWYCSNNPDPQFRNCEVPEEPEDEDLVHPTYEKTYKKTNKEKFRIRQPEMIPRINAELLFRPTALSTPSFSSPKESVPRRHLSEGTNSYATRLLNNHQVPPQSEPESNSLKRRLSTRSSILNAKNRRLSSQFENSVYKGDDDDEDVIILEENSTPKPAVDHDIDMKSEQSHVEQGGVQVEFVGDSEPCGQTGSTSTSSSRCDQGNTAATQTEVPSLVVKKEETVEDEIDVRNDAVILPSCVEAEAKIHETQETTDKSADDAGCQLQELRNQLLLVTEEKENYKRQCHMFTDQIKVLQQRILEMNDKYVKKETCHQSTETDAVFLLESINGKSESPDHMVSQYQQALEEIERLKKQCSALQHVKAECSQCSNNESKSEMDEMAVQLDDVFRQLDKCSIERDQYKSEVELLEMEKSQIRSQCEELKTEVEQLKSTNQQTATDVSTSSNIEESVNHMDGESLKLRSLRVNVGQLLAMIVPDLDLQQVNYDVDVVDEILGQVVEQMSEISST
inactive: saracatinib 0 | sotrastaurin -0.141 | alvocidib -0.08 | Tubastatin A -0.247 | [1] 0.249 | defactinib -0.184 | rucaparib 0.044 | [2] -0.02 | encorafenib 0.076 | [3] -0.048 | [4] 0.013 | filanesib -0.04 | zotarolimus 0.015 | idasanutlin 0.021 | alisertib 0.039 | [5] 0.146 | gefitinib -0.082 | [6] 0 | lapatinib -0.058 | pictilisib 0.196
